# According to the supplement of paper PMC8183993:
# Counter-ions that a name gives are not always drawn. ± gives the standard deviation of the averaged measurements. Whole data set: some 3,200 compounds, median “nuclei count (viability) relative to DMSO” near 99, cut for the lowest 2% near 16. This excerpt belongs to a sample that is enriched for the lowest values.
# System: U2OS
# Experiment: nuclei count (viability) relative to DMSO (% of DMSO); higher = more viable cells
# Settings: 10 µM; 24 h
# Experimental: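 Primary image-based screen in U2OS cells: compounds at 10 uM for 24 h, then a 1 h o-propargyl-puromycin (OPP) pulse, click labelling, and high-throughput microscopy. Mean cytoplasmic OPP intensity and nuclei count were normalised to DMSO wells within each plate (DMSO = 100) and averaged over triplicate plates.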
row,Compound,nuclei count
1,CCCc1c(OCCCOc2ccc(OCC(=O)O)cc2)ccc(C(C)=O)c1O,108
2,COc1c(OCCCN2CCOCC2)ccc2c1N=C(NC(=O)c1cnc(N)nc1)N1CCN=C21,93.2
3,CCOC(=O)[C@H](CCc1ccccc1)N[C@H]1CS[C@H](c2cccs2)CN(CC(=O)O)C1=O [Temocapril HCl],108
4,O=C(/C=C/c1c(C(=O)O)[nH]c2cc(Cl)cc(Cl)c12)Nc1ccccc1 [Gavestinel],93.2
5,Cn1cnc(N)c2ncnc1-2 [3-Methyladenine (3-MA)],107
6,Cn1cnc(N)c2ncnc1-2 [3-Methyladenine],104
7,OCC1OC(n2cnc3c(NC4CCCC4)nc(Cl)nc32)C(O)C1O (stereo not given) [2-Chloro-N6-cyclopentyladenosine],93.5
8,"CC/C=C\C/C=C\C/C=C\C/C=C\C/C=C\C/C=C\CCC(=O)O [Docosa-4Z,7Z,10Z,13Z,16Z,19Z-hexaenoic acid]",96.9
9,CCCOC(=O)c1cc(O)c(O)c(O)c1 [N-Propyl gallate],82.9
10,Cc1cc(/C(=C/Nc2ccc(Cl)cc2)C(=O)Nc2ccc(Cl)cc2)on1,102
11,Cc1sc(N)c(C(=O)c2cccc(C(F)(F)F)c2)c1C,107
12,N[C@H](C(=O)O)[C@H](OCc1ccccc1)C(=O)O (racemic),89.6
13,CC(C)NCCN(C(C)C)S(=O)(=O)c1ccc(Cl)cc1Cl,79.5
14,CCCCCS(=O)(=O)CCCCCCCCCCn1c(-c2ccc(O)cc2)c(C)c2cc(O)ccc21,105
15,CN(CCOc1ccc(C[C@H](Nc2ccccc2C(=O)c2ccccc2)C(=O)O)cc1)c1ccccn1,104
16,CC1(C)S[C@@H]2[C@H](NC(=O)Cc3ccccc3)C(=O)N2[C@H]1C(=O)O [Benzathine benzylpenicillin],81.7
17,Cc1cc(C(=O)NNCc2ccccc2)no1 [Isocarboxazid],109
18,CC1(C)OC2=C(C(=O)c3ccccc3C2=O)[C@H](NCc2ccccc2)[C@@H]1O,14.7
19,CC1(C)S[C@@H]2[C@H](NC(=O)Cc3ccccc3)C(=O)N2[C@H]1C(=O)O [Benzylpenicillin sodium],98.6
20,C[C@H]1COC2(CCN(c3nc(=O)c4cc(C(F)(F)F)cc([N+](=O)[O-])c4s3)CC2)O1 (racemic) [BTZ043 racemate],101
21,Cc1nnc(-c2ccc3occ(-c4ccc([S+](C)[O-])cc4)c3c2)o1 (stereo not given),112
22,COc1c(C)cnc(Cn2cnc3c(Cl)nc(N)nc32)c1C,49.7
23,Cc1cn(CCN2CCN(c3ccccc3-c3cc(C#N)cc(C(=O)NCCCN4CCCC4)c3)CC2)c2ccccc12,22.8
24,O=C(Nc1cc(C(F)(F)F)cc(C(F)(F)F)c1)c1cc(Cl)ccc1O,78.7

row,Compound,nuclei count
1,CC(C)C[C@H](NC(=O)N1CCCCCC1)C(=O)N[C@H](Cc1cn(C)c2ccccc12)C(=O)N[C@H](Cc1ccccn1)C(=O)O,100
2,C[N+](C)([O-])CCNc1ccc(NCC[N+](C)(C)[O-])c2c1C(=O)c1c(O)ccc(O)c1C2=O [Banoxantrone dihydrochloride],51.2
3,O=C1c2c(O)ccc(O)c2C(=O)c2c(NCCNCCO)ccc(NCCNCCO)c21 [Mitoxantrone dihydrochloride],15.5
4,O=C1c2ccccc2C(=O)c2c(NCCc3ccc(O)cc3)ccc(NCCc3ccc(O)cc3)c21,97.1
5,Nc1[nH]nc2nc3ccccc3nc12,98.5
6,Nc1ccc(-c2ccc3ncc4ccc(=O)n(-c5cccc(C(F)(F)F)c5)c4c3c2)cn1 [Torin 2],27.7 ± 1.8
7,COc1ccc(-c2ccc3ncc4c(c3c2)n(-c2ccc(N3CCNCC3)c(C(F)(F)F)c2)c(=O)n4C)cn1,16.4 ± 5.4
8,CCC(=O)N1CCN(c2ccc(-n3c(=O)ccc4cnc5ccc(-c6cnc7ccccc7c6)cc5c43)cc2C(F)(F)F)CC1 [Torin 1],80.4
9,O=C1[C@@H]2[C@H]3CC[C@H](C3)[C@@H]2C(=O)N1C[C@@H]1CCCC[C@H]1CN1CCN(c2nsc3ccccc23)CC1 [Lurasidone HCl],102
10,CCN1CCN(c2ccc(Nc3cc(N(C)C(=O)Nc4c(Cl)c(OC)cc(OC)c4Cl)ncn3)cc2)CC1,96.4
11,CC(C)[C@H](NS(=O)(=O)c1ccc(-c2ccc(Br)cc2)cc1)C(=O)O,97.3
12,CC1(C)C[C@@H]1C(=O)N/C(=C\CCCCSC[C@H](N)C(=O)O)C(=O)O [Cilastatin],91.5
13,CC1(C)C[C@@H]1C(=O)N/C(=C\CCCCSC[C@H](N)C(=O)O)C(=O)O [Cilastatin sodium],96.7
14,COC1=CC(c2cc3ccccc3[nH]2)=N/C1=C\c1[nH]c(C)cc1C [Obatoclax mesylate (GX15-070)],45.5
15,CC[C@]1(O)C[C@H]2CN(CCc3c([nH]c4ccccc34)[C@@](C(=O)OC)(c3cc4c(cc3OC)N(C=O)[C@H]3[C@@](O)(C(=O)OC)[C@H](OC(C)=O)[C@]5(CC)C=CCN6CC[C@]43[C@@H]65)C2)C1 [Vincristine sulfate],17.8
16,CC[C@]1(O)C[C@@H]2CN(CCc3c([nH]c4ccccc34)[C@@](C(=O)OC)(c3cc4c(cc3OC)N(C)[C@H]3[C@@](O)(C(=O)OC)[C@H](OC(C)=O)[C@]5(CC)C=CCN6CC[C@]43[C@@H]65)C2)C1 [Vinblastine],100
17,CC[C@]12C=CCN3CC[C@@]4(c5cc([C@@]6(C(=O)OC)C[C@@H]7C[C@@H](C(C)(F)F)CN(Cc8c6[nH]c6ccccc86)C7)c(OC)cc5N(C)[C@H]4[C@@](O)(C(=O)OC)[C@@H]1OC(C)=O)[C@@H]32 [Vinflunine Tartrate],14.1
18,CCC1=C[C@@H]2CN(C1)Cc1c([nH]c3ccccc13)[C@@](C(=O)OC)(c1cc3c(cc1OC)N(C)[C@H]1[C@@](O)(C(=O)OC)[C@H](OC(C)=O)[C@]4(CC)C=CCN5CC[C@]31[C@@H]54)C2 [Vinorelbine (Navelbine)],16.1
19,CC[C@]1(O)C[C@H]2CN(CCc3c([nH]c4ccccc34)[C@@](C(=O)OC)(c3cc4c(cc3OC)N(C=O)[C@H]3[C@@](O)(C(=O)OC)[C@H](OC(C)=O)[C@]5(CC)C=CCN6CC[C@]43[C@@H]65)C2)C1 [Vincristine],18.1
20,CC[C@]1(O)C[C@@H]2CN(CCc3c([nH]c4ccccc34)[C@@](C(=O)OC)(c3cc4c(cc3OC)N(C)[C@H]3[C@@](O)(C(=O)OC)[C@H](OC(C)=O)[C@]5(CC)C=CCN6CC[C@]43[C@@H]65)C2)C1 [Vinblastine sulfate],16.8
21,O=C(c1cc(O)c(O)c(O)c1)c1ccc(O)c(O)c1O [Exifone],94.1
22,COc1ccccc1N1CCN(CCN(C(=O)C2CCCCC2)c2ccccn2)CC1,101
23,Cn1nc(C(C)(C)C)cc1C(=O)N[C@@H](Cc1cccc(Cl)c1)C(=O)NCC#N [Cathepsin Inhibitor 1],107
24,CC(C)c1cc(C(C)C)c(CC(=O)NS(=O)(=O)Oc2c(C(C)C)cccc2C(C)C)c(C(C)C)c1 [Avasimibe (CI-1011)],99.4

row,Compound,nuclei count
1,NC(N)=S [Thiourea],103
2,Nc1nc(N)c2nc(-c3cccc(O)c3)cnc2n1,94.7 ± 4.5
3,c1ccc2sc(N3CCN(Cc4ccc5c(c4)OCO5)CC3)nc2c1 [2-[1-(4-Piperonyl)piperazinyl]benzothiazole],111
4,CC(C)c1nc(CN(C)C(=O)N[C@@H](CCN2CCOCC2)C(=O)N[C@H](CC[C@H](Cc2ccccc2)NC(=O)OCc2cncs2)Cc2ccccc2)cs1 [Cobicistat (GS-9350)],96.2
5,C[C@H](N[C@@H](CCc1ccccc1)C(=O)O)C(=O)N1CCC[C@H]1C(=O)O [Enalaprilat dihydrate],94.3
6,CC(C)C[C@H](NC(=O)[C@H](CCc1ccccc1)NC(=O)CN1CCOCC1)C(=O)N[C@@H](Cc1ccccc1)C(=O)N[C@@H](CC(C)C)C(=O)[C@@]1(C)CO1 [Carfilzomib (PR-171)],7.25
7,CC1OC2(CS1)CN1CCC2CC1 (stereo not given) [Cevimeline hydrochloride],101
8,Cc1ccc(C(=O)c2cc(/C=C/C(=O)NO)n(C)c2)cc1,92.7
9,CN(Cc1ccccc1)C(=O)[C@H](Cc1ccc2ccccc2c1)NC(=O)[C@@H]1C[C@@H](O)CN1C(=O)c1cn(C)c2ccccc12,98
10,Cc1cc2c(cc1C1(c3ccc(C(=O)O)cn3)CC1)C(C)(C)CCC2(C)C,102
11,CCc1cncnc1N1CCN(Cc2nc3ccc(C(F)(F)F)cc3[nH]2)CC1,99.88 ± 0.89
12,Cc1nc2ccc(NC(=O)Nc3ccnc4cccnc34)cc2o1,99.6
13,NC(=O)Nc1cc(-c2cccc(F)c2)sc1C(=O)N[C@H]1CCCNC1,7.62
14,Cc1c(C(=O)NC2CCCCC2)sc2nc3ccc(N)cc3n12,99.5
15,NC(=O)Nc1sc(-c2ccc(F)cc2)cc1C(N)=O,47 ± 0.38
16,Cc1ccc2c(c1)C(=O)C1(O)CCN(c3ccccc3)C1=N2 (stereo not given) [(?)-Blebbistatin],96.3
17,CC(C(=O)Nc1cccc(/N=C/c2c(O)ccc3ccccc23)c1)c1ccccc1 (stereo not given) [Salermide],101
18,Cc1cc(/C=C/c2ccc3cc(N(C)C)ccc3[n+]2C)c(C)n1-c1ccccc1 [Pyrvinium pamoate],6.32
19,CN1CCN(CCc2ccc(Cl)c(Cl)c2)CC1 [BD 1063 dihydrochloride],104
20,OC(c1ccccc1)C1CCN(CCc2ccccc2)CC1 (stereo not given),99.4
21,NS(=O)(=O)c1cccc2c1c([N+](=O)[O-])cc1nc(O)c(O)nc12 [NBQX disodium salt],109
22,NS(=O)(=O)c1cccc2c1c([N+](=O)[O-])cc1nc(O)c(O)nc12,98.7
